Experimental data taken from PubChem BioAssay (NCI).
This is part of a sample that, as a whole, favours compounds with a hit. Of some 83,000 tested, about 20% had one in any assay.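 Results are percent growth after 48 hours of single-concentration exposure. 100 means growth as in untreated cells, lower positive values show inhibition; negative values down to -100 show cell death.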 Active and inactive are the calls of the source. The calls were made as follows: active = growth percent below 10; inactive = the rest.

How the values were obtained:
Test in all cases: NCI-60 one-dose screen, 48 h (100 = growth as untreated, 0 = no growth, -100 = all killed)
Details in all cases: 10 µM unless noted
HCT-15 colon = test system: HCT-15 colon
HT29 colon = test system: HT29 colon
SNB-75 CNS = test system: SNB-75 CNS
SNB-19 CNS = test system: SNB-19 CNS
U251 CNS = test system: U251 CNS
PC-3 prostate = test system: PC-3 prostate
SK-MEL-5 melanoma = test system: SK-MEL-5 melanoma
SK-MEL-28 melanoma = test system: SK-MEL-28 melanoma
UACC-62 melanoma = test system: UACC-62 melanoma
LOX IMVI melanoma = test system: LOX IMVI melanoma

Measured: growth

O=C(O)c1ccccc1Oc1cc(-c2ccco2)nc(OCCN2CCOCC2)n1
inactive: HCT-15 colon 101% | HT29 colon 92.5% | SNB-75 CNS 92.4% | SNB-19 CNS 96.9% | U251 CNS 113% | PC-3 prostate 127% | SK-MEL-5 melanoma 99.9% | SK-MEL-28 melanoma 106%

COc1ccc(/C=C/c2nc(NCCCN(C)C)c3ccccc3n2)cc1
active: U251 CNS -48.4% | LOX IMVI melanoma -67.1%
inactive: HCT-15 colon 86.6% | HT29 colon 11.5% | SNB-75 CNS 42.8% | SNB-19 CNS 100% | SK-MEL-5 melanoma 32.3% | UACC-62 melanoma 104% | SK-MEL-28 melanoma 77.5%

Oc1ccc(-c2nnc3c4[nH]ccc4ncn23)cc1
inactive: HCT-15 colon 110% | HT29 colon 98.3% | SNB-75 CNS 78.8% | SNB-19 CNS 98.9% | PC-3 prostate 94.3% | SK-MEL-5 melanoma 104% | UACC-62 melanoma 95.2% | LOX IMVI melanoma 89.9% | SK-MEL-28 melanoma 102%

N#CCCn1cnc2c(N)ncnc21
inactive: HCT-15 colon 98.3% | HT29 colon 101% | SNB-75 CNS 93.8% | SNB-19 CNS 99.4% | PC-3 prostate 94.2% | SK-MEL-5 melanoma 113% | UACC-62 melanoma 96.7% | LOX IMVI melanoma 97.1% | SK-MEL-28 melanoma 107%

ClCc1c(Cl)c(Cl)c(Cl)c(CCl)c1Cl
inactive: SNB-75 CNS 89% | SNB-19 CNS 58.7% | SK-MEL-5 melanoma 61.3% | UACC-62 melanoma 103% | SK-MEL-28 melanoma 88.7%
active: HCT-15 colon 4.87% | HT29 colon -78.4% | PC-3 prostate 8.08% | LOX IMVI melanoma -79%

CCCCCCCCCCCCCCCC1=NC(C)(C)CN1C(C)C
active: HCT-15 colon -63.5% | HT29 colon -50% | SNB-75 CNS -13.4% | U251 CNS -67% | PC-3 prostate -41.4% | SK-MEL-5 melanoma -86.1% | LOX IMVI melanoma -79.4% | SK-MEL-28 melanoma -80%
inactive: SNB-19 CNS 42.6%

O=C(CCCN1CCC(O)(c2ccc(Br)cc2)CC1)c1ccc(F)cc1
inactive: HCT-15 colon 49.8% | HT29 colon 22.1% | SNB-75 CNS 67.7% | SNB-19 CNS 78.4% | U251 CNS 64.4% | PC-3 prostate 69.7% | LOX IMVI melanoma 53.7% | SK-MEL-28 melanoma 74.6%
active: SK-MEL-5 melanoma -1.83%

CNC(=O)OC1C(O[C@H]2C[C@H]3[C@@H]4CC=C5C[C@@H](O)CC[C@]5(C)[C@H]4CC[C@]3(C)[C@H]2[C@H](C)C(=O)CCC(C)C)OCC(O)C1OC1OCC(O)C(O)C1OC(=O)c1ccc(OC)cc1 (some centres not stated)
inactive: HT29 colon 14.7% | SNB-75 CNS 18.4% | SNB-19 CNS 23.2%
active: HCT-15 colon 0.802% | U251 CNS 1.48% | PC-3 prostate -21.8% | SK-MEL-5 melanoma -27.9% | LOX IMVI melanoma -31.3% | SK-MEL-28 melanoma -53.3%

COc1ccc(/C(C)=N/NC(=O)CSc2nc3ccccc3c(=O)n2CCc2ccc(S(N)(=O)=O)cc2)cc1
active: HT29 colon -10% | SNB-75 CNS -26.2% | PC-3 prostate -12.8% | SK-MEL-5 melanoma -26.3%
inactive: HCT-15 colon 65.3% | SNB-19 CNS 35.4% | UACC-62 melanoma 27.3% | LOX IMVI melanoma 28.3% | SK-MEL-28 melanoma 43.1%

Cc1ccc(OC2=C(C#N)C(=N)N3C(=NN2)Sc2c(C)ccc(C)c23)cc1
inactive: HCT-15 colon 104% | HT29 colon 116% | SNB-75 CNS 96.5% | SNB-19 CNS 118% | PC-3 prostate 82.4% | SK-MEL-5 melanoma 96.3% | UACC-62 melanoma 98.7% | LOX IMVI melanoma 96.7% | SK-MEL-28 melanoma 106%

CCCCOC(=O)c1cc(O)c(O)c(O)c1
inactive: HCT-15 colon 49.1% | HT29 colon 85.3% | SNB-75 CNS 55.6% | SNB-19 CNS 88.9% | U251 CNS 65.2% | PC-3 prostate 80.4% | SK-MEL-5 melanoma 93.5% | LOX IMVI melanoma 74.4% | SK-MEL-28 melanoma 90.6%

Clc1cccc(CNc2c3ccccc3nc3ccccc23)c1
inactive: HCT-15 colon 14% | SNB-75 CNS 68.7% | SNB-19 CNS 26.4% | PC-3 prostate 23.5% | SK-MEL-5 melanoma 66.2% | UACC-62 melanoma 52.6% | SK-MEL-28 melanoma 66.2%
active: HT29 colon 8.62% | LOX IMVI melanoma 1.75%

CCn1c(Cc2ccccc2Nc2c(Cl)cccc2Cl)nnc1SCC(=O)Nc1cccc(OC)c1
inactive: HCT-15 colon 78.9% | HT29 colon 68.6% | SNB-75 CNS 86.2% | SNB-19 CNS 79.4% | U251 CNS 86.1% | PC-3 prostate 56.1% | SK-MEL-5 melanoma 91.6% | LOX IMVI melanoma 79.9% | SK-MEL-28 melanoma 96.4%

NC(N)=NC1CCCCC1
inactive: HCT-15 colon 103% | HT29 colon 97.1% | SNB-75 CNS 107% | SNB-19 CNS 104% | U251 CNS 89.9% | PC-3 prostate 89.8% | SK-MEL-5 melanoma 107% | LOX IMVI melanoma 91.6% | SK-MEL-28 melanoma 109%

CN(C)c1nc(-c2ccco2)n2nc(-c3ccc(Cl)cc3)cc2n1
inactive: HCT-15 colon 92.7% | HT29 colon 58.6% | SNB-75 CNS 20.9% | SNB-19 CNS 77.9% | U251 CNS 59.5% | PC-3 prostate 64.7% | SK-MEL-5 melanoma 81.2% | LOX IMVI melanoma 50.5% | SK-MEL-28 melanoma 94.8%

N/C(=C\C(=O)n1nc(-c2ccccc2)cc1N)c1ccccc1
inactive: HCT-15 colon 33.5% | HT29 colon 23.8% | SNB-75 CNS 29.9% | SNB-19 CNS 66.6% | PC-3 prostate 22.6% | SK-MEL-5 melanoma 32.2% | UACC-62 melanoma 36.9% | LOX IMVI melanoma 51.4% | SK-MEL-28 melanoma 42.2%

COc1ccc(-c2conc2-n2nc(-c3ccccc3)nc2-c2ccccc2)cc1
inactive: HCT-15 colon 107% | HT29 colon 102% | SNB-75 CNS 98.3% | SNB-19 CNS 104% | PC-3 prostate 95.6% | SK-MEL-5 melanoma 101% | UACC-62 melanoma 103% | LOX IMVI melanoma 92.6% | SK-MEL-28 melanoma 108%

COc1ccc2c(c1)N(Cc1ccc(Cl)cc1)CCC2N1CCCC1=O (configuration not stated)
inactive: HCT-15 colon 33.5% | HT29 colon 45.5% | SNB-75 CNS 27.1% | SNB-19 CNS 54.7% | PC-3 prostate 24% | SK-MEL-5 melanoma 24.7% | LOX IMVI melanoma 30.3% | SK-MEL-28 melanoma 63.5%

O=[N+]([O-])c1ccc(N=Nc2c(NNc3ccc([N+](=O)[O-])cn3)cc(S(=O)(=O)O)c3ccccc23)nc1
inactive: HCT-15 colon 68.7% | HT29 colon 40.8% | SNB-75 CNS 91.9% | SNB-19 CNS 95.6% | PC-3 prostate 67.7% | SK-MEL-5 melanoma 92% | UACC-62 melanoma 86.4% | LOX IMVI melanoma 57.9% | SK-MEL-28 melanoma 104%

O=C(Nc1ccncc1)C(=O)c1cn(S(=O)(=O)c2cccc(Cl)c2F)c2ccccc12
inactive: HCT-15 colon 50% | HT29 colon 50% | SNB-75 CNS 80.7% | SNB-19 CNS 82.7% | PC-3 prostate 75.8% | SK-MEL-5 melanoma 57.5% | UACC-62 melanoma 57% | SK-MEL-28 melanoma 95.1%

NC(=O)N/N=C\c1ccc([N+](=O)[O-])o1
inactive: HCT-15 colon 92.5% | HT29 colon 111% | SNB-75 CNS 84.3% | SNB-19 CNS 113% | PC-3 prostate 85.2% | SK-MEL-5 melanoma 107% | UACC-62 melanoma 103% | LOX IMVI melanoma 91.5% | SK-MEL-28 melanoma 106%

CCCCCCCCCCCCNC(=O)N[C@H](C(=O)N[C@H]1/C=C/CCNC(=O)/C=C/[C@H](C)NC1=O)C(C)C
active: SNB-75 CNS -94.9% | SNB-19 CNS -25.8% | PC-3 prostate -24% | SK-MEL-5 melanoma -100% | LOX IMVI melanoma -89.2% | SK-MEL-28 melanoma -70.2%
inactive: HCT-15 colon 27.9% | HT29 colon 11.8%

CCn1c(=O)c(C(=O)NCCCO)c(O)c2ccccc21
inactive: HCT-15 colon 103% | HT29 colon 109% | SNB-19 CNS 102% | U251 CNS 98.1% | PC-3 prostate 101% | SK-MEL-5 melanoma 94.2% | UACC-62 melanoma 94.4% | LOX IMVI melanoma 98.5% | SK-MEL-28 melanoma 118%

CCOC(=O)C1=C(C)NC(=S)NC1c1ccccc1 (configuration not stated)
inactive: HCT-15 colon 104% | HT29 colon 110% | SNB-75 CNS 82.6% | SNB-19 CNS 104% | PC-3 prostate 115% | SK-MEL-5 melanoma 103% | UACC-62 melanoma 95.6% | LOX IMVI melanoma 101% | SK-MEL-28 melanoma 112%

COc1ccc(CC2c3cc(OC)c(OC)cc3CC[N+]2(C)CCC(=O)OCCCCCOC(=O)CC[N+]2(C)CCc3cc(OC)c(OC)cc3C2Cc2ccc(OC)c(OC)c2)cc1OC (configuration not stated)
inactive: HCT-15 colon 102% | HT29 colon 96% | SNB-75 CNS 63.4% | SNB-19 CNS 104% | PC-3 prostate 90.3% | SK-MEL-5 melanoma 87.4% | UACC-62 melanoma 93.3% | LOX IMVI melanoma 81% | SK-MEL-28 melanoma 99.8%

O=C1OCC2=C1C(c1ccccc1)c1cc3c(cc1N2CCO)CCC3 (configuration not stated)
active: HT29 colon 6.75% | SNB-19 CNS -12.2% | SK-MEL-5 melanoma -29.2%
inactive: HCT-15 colon 14.1% | U251 CNS 12% | PC-3 prostate 15.7% | UACC-62 melanoma 31.7% | LOX IMVI melanoma 28.5% | SK-MEL-28 melanoma 42.7%

CCCCCCCCOC(=O)C(C)OC(=O)OCCOCCOC(=O)OC(C)C(=O)OCCCCCCCC (configuration not stated)
inactive: HCT-15 colon 111% | HT29 colon 115% | SNB-75 CNS 102% | SNB-19 CNS 104% | PC-3 prostate 87.7% | SK-MEL-5 melanoma 107% | UACC-62 melanoma 94.2% | LOX IMVI melanoma 101% | SK-MEL-28 melanoma 106%

O=C(/C=C/c1ccc(F)cc1)N1CCN(C(=O)/C=C/c2ccc(C(F)(F)F)cc2)CC1
inactive: HCT-15 colon 104% | HT29 colon 101% | SNB-75 CNS 119% | SNB-19 CNS 103% | PC-3 prostate 117% | SK-MEL-5 melanoma 98.9% | UACC-62 melanoma 96.6% | LOX IMVI melanoma 111% | SK-MEL-28 melanoma 106%

COc1ccc(C(=O)OC2C(OC3C(O)COC(O[C@H]4C[C@H]5[C@@H]6CC=C7C[C@@H](O)CC[C@]7(C)[C@H]6CC[C@]5(C)[C@H]4[C@H](C)C(=O)CCC(C)C)C3OC(=O)C(C)C)OCC(O)C2O)cc1 (some centres not stated)
active: HCT-15 colon -8.16% | PC-3 prostate 2.36% | SK-MEL-5 melanoma -36.3% | UACC-62 melanoma -35.6% | LOX IMVI melanoma -17.5% | SK-MEL-28 melanoma -49.6%
inactive: HT29 colon 12.1% | SNB-75 CNS 21.4% | SNB-19 CNS 27.8%
